High-throughput results (PubChem BioAssay)
Shown is part of a subset that was picked to be rich in hits.
Dicer processing – inhibitors of Dicer pre-microRNA processing, primary screen, biochemical, cat-ELCCA, chemiluminescence; cat-ELCCA pre-miR-21 Dicer processing; hits give high values; z-score at 25 µM; Endoribonuclease Dicer (Homo sapiens), Q9UPY3; 6% of 47,000 active; in the data active means z-score above about 3, passing the limit was not always enough;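 further: plate controls were vehicle for no effect and no enzyme for full effect; higher signal means more uncleaved substrate so more Dicer inhibition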
Numbers without * were called inactive.

SMILES	Dicer processing
Cc1ccc(C(=O)OCC(=O)C(C)(C)C)cc1N1C(=O)c2c(C)nc3ccccc3c2C1=O	3.2*
COCCn1c2c(c(=O)[nH]c1=O)C(c1cccc3ccccc13)C1=C(N2)c2ccccc2C1=O (stereo not drawn)	0.43
N#Cc1nc(-c2ccc(F)cc2)oc1N1CCOCC1	-0.48
COc1ccc(N2C(=O)C3C(c4ccccc4Cl)OC4(C(=O)c5ccccc5C4=O)C3C2=O)cc1 (stereo not drawn)	-0.76
Cn1cnc2c(NCc3ccco3)ncnc21	-1.5
CCOC(=O)c1c(NC(C)=O)sc2c(O)c(Sc3ccccc3)ccc12	4.1*
S=C(NCC1CC1)Nc1ccc2[nH]ccc2c1	4.8*
CC(=O)N[C@H](C(=O)O)C(C)(C)SN=O	-4.7
O=C1CSC(c2cccnc2)N1c1ccc(I)cc1F (stereo not drawn)	-0.87
CN(C)/N=C(\N)c1ccc(Cl)cc1	-0.6
O=C(O)Cn1c(SCc2ccccc2)nc2ccccc21	1.2
Cc1ccc(S(=O)(=O)Nc2nc3cc(C)c(C)cc3s2)cc1	-1.5
Cc1ccc(S(=O)(=O)n2ncc(Sc3ccc(Cl)cc3)c2C)cc1	-0.86
O=C(Nc1ccccc1)Nc1cscc1S(=O)(=O)c1ccc(Cl)cc1	-0.89
CCOC(=O)C(NCc1ccccc1)(NC(C)=O)C(F)(F)F (stereo not drawn)	-0.33
CC1(C)CC(=O)c2cnc(SCC(=O)Nc3ccc(F)cc3F)nc2C1	1.3
CCOC(=O)c1c(C)oc2c(Br)cc(NS(=O)(=O)c3ccc(Cl)c(C)c3)cc12	0.56
O=C(Cn1nc(-c2ccccc2)c2ccccc2c1=O)c1ccc(Cl)cc1	1.2
CCOC(=O)NC(NC(C)c1ccccc1)(C(F)(F)F)C(F)(F)F (stereo not drawn)	-0.53
c1ccc(CNc2nc3cccnc3s2)cc1	0.59
COC(=O)C1=C(C)NC2=C(C(=O)CC(c3ccc(Cl)cc3)C2)C1c1ccccc1OC(C)C (stereo not drawn)	0.43
Cc1nccnc1-c1ccnn1S(=O)(=O)c1ccccc1	0.94
COc1c(Br)cc([N+](=O)[O-])c(OC)c1C(=O)NC(=O)Nc1cc(C(F)(F)F)cc(C(F)(F)F)c1	4.2*
O=C1CC(c2nc3ccccc3n2CCc2ccccc2)CN1c1ccccc1 (stereo not drawn)	4.3*
Cc1ccc2oc(-c3ccc(N)cc3)nc2c1	2.9
SMILES	Dicer processing
Cc1oc2cc(O)ccc2c(=O)c1Oc1ccccc1Br	3.5*
CCOc1ccc(C2C(C(=O)OCCSCC)=C(C)NC3=C2C(=O)CCC3)cc1 (stereo not drawn)	0.51
CC(=O)Cn1cnc2c(sc3nc(C)cc(C)c32)c1=O	0.8
COc1ccc(C)cc1NC(c1ccccn1)c1ccc2cccnc2c1O (stereo not drawn)	-0.11
CC(=O)c1cc([N+](=O)[O-])c(SCc2ccc(Cl)cc2)s1	-1.2
COC(=O)C(Cc1c[nH]c2ccccc12)NC(=O)CN1CCOCC1 (stereo not drawn)	1.9
C=CCOc1ccc(C2c3c(oc4ccc(C)cc4c3=O)C(=O)N2c2ccccn2)cc1OC (stereo not drawn)	-0.21
CCOc1cc(C2C(C(=O)OCCOc3ccccc3)=C(C)NC3=C2C(=O)CCC3)ccc1O (stereo not drawn)	2.1
Cc1ccccc1CN1C(=O)C(O)(CC(=O)c2ccco2)c2cc(Cl)ccc21 (stereo not drawn)	2.3
COc1ccc(C2Nc3c(C)cccc3-c3cc(C)nn32)c(OC)c1 (stereo not drawn)	-0.71
C/C(Nc1ccccc1F)=C1/CCOC1=O	0.1
NC(=O)CSc1nc2ccccc2c(=O)[nH]1	-0.39
CN(C)/C=C/C(=O)c1cc(Cl)sc1Cl	0.99
Nc1nc2c(nc(NCc3ccccc3)n2[C@H]2O[C@@H](CO)[C@H](O)[C@@H]2O)c(=O)[nH]1	-1.4
CCOC(=O)CN(C(=O)COc1nc(-c2ccccc2)cc(C)c1C#N)c1cccc(C(F)(F)F)c1	-0.87
CN1CCN(CCCSc2nnc3c(n2)[nH]c2ccccc23)CC1	0.47
COc1ccc(/C(O)=C2\C(=O)C(=O)N(CCN3CCOCC3)C2c2ccc(F)cc2)cc1 (stereo not drawn)	3.2*
COCCCN1C(=O)C(=O)/C(=C(\O)c2ccc(F)cc2)C12C(=O)N(C)c1ccccc12 (stereo not drawn)	2.3
c1ccc(-n2cnc3cc(NCc4ccccn4)ccc32)cc1	2.6
O=C(NCc1ccc(S(=O)(=O)NCc2ccccc2)s1)c1ccccc1	-2.1
CCO/C=N\C1=C(C#N)C(c2ccc(OC)cc2)c2ccc3ccccc3c2O1 (stereo not drawn)	0.62
Cc1cc(C)c(S(=O)(=O)N(C(=O)c2cccnc2)c2ccc3oc(=O)sc3c2)cc1C	11*
CC1CN(/C(N)=N/S(=O)(=O)c2cc(C(F)(F)F)cc(C(F)(F)F)c2)CC(C)O1 (stereo not drawn)	-1.4
COc1cc2c(cc1OC)C(c1ccccc1N)=NCC2	-2.9
Cc1cc(NCC2CC2)n2nc(Nc3cc(Cl)ccc3C)nc2n1	2.7
SMILES	Dicer processing
COC(=O)C1(C(=O)OC)C2C3C4CC5C6C4C2C6C1C53 (stereo not drawn)	5.4*
COc1ccc(C2Nc3c(C)cccc3-c3cc(C)nn32)cc1 (stereo not drawn)	0.76
Oc1ccc2ccccc2c1C1Nc2cccc3cccc(c23)N1	-0.25
COc1ccc(N2CC3CCc4ccccc4C3=N2)cc1 (stereo not drawn)	-0.95
Cc1cc(C)c2c(=O)c(/C=C3/SC(=S)N(c4ccc(F)cc4)C3=O)coc2c1	5.5*
CCC(=O)N1C2C=CC(C2)C1(C(F)(F)F)C(F)(F)F (stereo not drawn)	1.5
C#Cc1cccc(NC(=O)CSc2nc3c(c(/C=C\c4ccccc4)c2C#N)CCC3)c1	-0.46
COCCN1C(=O)C(=O)/C(=C(\O)c2ccc(OC)c(C)c2)C12C(=O)N(C)c1ccccc12 (stereo not drawn)	3.2*
CCOc1cccc(C2Nc3c(C)cc(C)cc3-c3cc(C)nn32)c1O (stereo not drawn)	2.6
Cc1cc(Nc2ccccc2Cl)c2ccccc2n1	-0.1
COc1ccc(OC)c(CN2CCN(C3CCCCC3)CC2)c1	3.1*
CCOC(=O)c1c(NC(=O)COc2ccc(Br)cc2)sc2c1CCC2	-0.69
CCS(=O)(=O)N(C(=O)c1ccco1)c1ccc2c(c1)c(C(=O)OC)c(C)n2S(=O)(=O)CC	0.15
COC(=O)C1=C(C)NC2=C(C(=O)CC(c3ccccc3)C2)C1c1ccc(Br)cc1 (stereo not drawn)	1.3
CCC(C)[C@H](N)c1nnc(SC)o1 (stereo partly drawn)	0.32
COc1ccc(-c2noc(-c3ccc(OC)c(OC)c3)n2)cc1OC	-0.23
O=C1c2cccc3c(N4CCOCC4)ccc(c23)C(=O)N1CCO	-0.79
COc1ccc(Sc2ccc(C)cc2)c([N+](=O)[O-])c1	0.77
N#Cc1nc(-c2ccc(Cl)cc2)oc1N1CCOCC1	3.7*
CC1CCc2c(sc3ncnc(N4CCN(C)CC4)c23)C1 (stereo not drawn)	0.28
COC(Cn1c(SCC(=O)c2ccc(Cl)cc2)nnc1-c1ccc(Cl)cc1)OC	-0.04
FC(F)(F)c1ccc(-c2nnc(-c3ccc4nccnc4c3)o2)cc1	-0.74
COC(=O)c1[nH]c2ccc([N+](=O)[O-])cc2c1-c1ccccc1	0.35
S=c1[nH]nc(Nc2ccc(Br)cc2Cl)s1	1.1
c1cn(CCCNc2ncnc3ccsc23)cn1	-1.4
SMILES	Dicer processing
Cn1c2c(c(=O)[nH]c1=O)C(c1ccccc1)C1=C(N2)c2ccccc2C1=O (stereo not drawn)	3*
Cc1c(C(=O)O)c2cc(NS(=O)(=O)c3cccs3)ccc2n1S(=O)(=O)c1cccs1	7.5*
COc1ccc(/C=C2/C(=O)Nc3ccccc32)cc1	-0.18
Cc1onc(-c2c(Cl)cccc2Cl)c1NC(=O)O/N=C/c1ccc(Cl)cc1Cl	2.8
c1ccc(-c2cn3c4ccccc4n(CCN4CCOCC4)c3n2)cc1	4.1*
CCOC(=O)N1CCc2c(sc(N)c2C(=O)c2ccc(OC)cc2)C1	-2
CSc1ccccc1NC(=O)CSc1nc2ccccc2[nH]1	1.1
